Compound activity: PubChem BioAssay, National Center for Advancing Translational Sciences (NCATS)
Sm TGR inh – S. mansoni TGR enzyme inhibition; purified TGR, DTNB reduction, TNB absorbance 405 nm; Potency, µM (highest dose often 114 µM), without a hit: top-dose activity change, negative = inhibition, hits mostly inhibitors; AID 485364; Q962Y6; 3% of 360,000 active; further: on the % scale 0 is the no-effect control and ±100 the full control effect; nearly all actives have a fitted effect of over 60% in size
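Kinetic colorimetric format: TGR-catalysed, NADPH-driven DTNB reduction monitored via TNB absorbance. Enzyme dispensed at 20 nM; compound exposure 15 min at room temperature before reaction start.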
Pf growth 96h – P. falciparum growth inhibition at 96 hours | P. falciparum luciferase reporter growth, 96 h | Potency, µM (top dose mostly 28.7 µM), inactives show at the top dose activity change, negative = inhibition, usual class: inhibitors | 6.9% of 320,000 active; further: on the % scale 0 is the no-effect control and ±100 the full control effect
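P. falciparum expressing integrated firefly luciferase, in erythrocytes at 2% hematocrit, 0.05% parasitemia, incubated with compounds 96 h at 37 C, 5% CO2. Growth inhibition read as loss of luminescence; two-generation exposure targets delayed-death apicoplast inhibitors.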
Pf growth 48h – inhibits P. falciparum growth in the first generation, 48 h | P. falciparum luciferase growth in erythrocytes, 48 h | Potency, µM (titrated, usually from 28.7 µM), without a hit: at the top dose activity change, negative = inhibition, hits mostly inhibitors | 5.9% of 310,000 active; further: on the % scale 0 is the no-effect control and ±100 the full control effect
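Luminescence readout; reporter = integrated firefly luciferase in P. falciparum. RBC culture at 2% hematocrit, 0.1% parasitemia final, 37 C/5% CO2; decreased signal taken as growth inhibition.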
NS1 inh – inhibitors of influenza NS1 protein function; Potency, µM (titrated, usually from 46.1 µM), for inactives: at the highest dose activity, positive = more growth; 0.4% of 270,000 active; calls by dose curve; further: actives are rising curves; nearly all actives have a fitted effect of over 50% in size
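OD600 was taken as the measure of yeast growth restored by compound in an NS1-expressing S. cerevisiae strain. Cells had been washed out of glucose medium and diluted 1:100 into galactose -URA medium, pH 6.0.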
AMA1 RON2 block – AMA1-RON2 (P. falciparum) interaction inhibition | AlphaScreen AMA1-biotinylated RON2 peptide binding | 0.2% of 360,000 active | AID 720542 | Potency, µM (doses to about 58.2 µM), for inactives: at the top dose activity change, negative = inhibition, actives largely listed as inhibitors;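 further: 0% = vehicle wells and -100% = peptide control; nearly all actives have a fitted effect of over 45% in size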
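AMA1 (3D7) with his tag at 25 nM final met compounds first, then biotinylated RON2 peptide at 25 nM; detection used donor plus acceptor beads, 10 µg/mL apiece, read by AlphaScreen after 30 min at room temperature.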
* = called active by the depositor; i = inactive; u = inconclusive; x = no result given; [ ] = another dose, or the depositor's remark. Rows were chosen to be rich in hits. Some 11% of all compounds tested hit in one or more screens of this group. Unless noted, the call rests on the fitted dose curve; in most records, active means well fitted curve in the direction sought with a large enough effect; inconclusive means small, poorly fitted or top-dose-only effect, or another doubt; inactive means no such curve, though single readings can be large; an effect the other way counts as inactive or inconclusive. Potency means the concentration at half of the fitted maximal effect.

SMILES	Sm TGR inh	Pf growth 96h	Pf growth 48h	NS1 inh	AMA1 RON2 block
CCN(CC)CCOc1cccc(C(C)C)c1	3%	-8%	-1%	8%	5%
CCOC(=O)CNC(=O)c1sc2ncnc(N3CCc4ccccc4C3)c2c1C	-15%	x	u	-32%	-15%
CCC(=O)Oc1ccc2ccccc2c1CNC(=O)c1ccccc1	-3%	9.3µM*	u	-22%	-9%
C/C(=N\NC(=O)c1ccc(C)cc1)c1c(C)[nH]n(-c2ccccc2)c1=O	0%	15µM*	-4%	-38%	56%
CCOC(=O)N1CCc2c(sc(NC(=O)c3ccc(Cl)s3)c2C(N)=O)C1	-27%	13µM*	u	-131%	x
CCCCc1c(C)nc2cc(-c3ccco3)[nH]n2c1=O	-29%	u	u	0%	0%
CCN(CC)CCC(c1ccc(N(C)C)cc1)c1c(O)cc(OC)cc1OC (stereo not given)	-26%	1.5µM*	1.2µM*	u	u
COc1cccc(NC(=O)Nc2nnc(Cc3ccccc3)s2)c1	-32%	u	-7%	11%	-7%
COc1ccc(N(C)C(=O)c2cc3c(s2)-c2ccc(Cl)cc2S(=O)(=O)C3)c(OC)c1	-6%	13µM*	u	9%	2%
O=[N+]([O-])c1cccc(-c2cn3nc(-c4ccccc4)c(-c4ccccc4)nc3n2)c1	9%	u	9.3µM*	5%	9%
CCOC(=O)CNc1ncnc2c1nnn2C	10%	x	x	x	x
COc1ccc2c(c1)OC[C@H]1[C@H]2N2C(=O)c3cc(Cl)ccc3NC(=O)[C@@]2(C)[C@H]1c1ccccc1	6%	3.3µM*	9.3µM*	x	-6%
CCC(NC(=O)c1ccccc1NC(=O)c1ccccc1)C(=O)OC (stereo not given)	26%	29%	2.1µM*	-61%	0%
COc1ccc(CCNC(=O)CCNC(=O)c2ccccc2Cl)cc1	-5%	3%	-1%	5%	-10%
O=C(C(=O)N1CCC(Cc2ccccc2)CC1)c1ccccc1	x	x	x	x	14%
O=C(Nc1ccc(Cl)cc1)ON=C1CCCC1	9%	u	12µM*	-43%	-13%
COCCN(CCOC)C(=O)COC(=O)c1ccc(Cl)c(S(=O)(=O)N(C)c2ccccc2)c1	2%	u	-12%	x	-17%
Cc1ccc(C)c(S(=O)(=O)N2CCN(c3nc(-c4cccnc4)nc4ccccc34)CC2)c1	-2%	u	3.3µM*	x	-1%
Oc1ccc(-c2c(C3=CCCCC3)sc3ccccc23)cc1	79µM*	u	-7%	-25%	-10%
O=C(O)c1ccc(NC(=S)NC(=O)c2ccc3ccccc3c2)cc1	0%	-15%	39%	-11%	4%
O=C(Nc1cccc(Cl)c1)O/N=C\c1ccncc1	5%	67%	25%	-4%	3%
CCCn1c2ccccc2c2cnn(CC(=O)NCCCN3CCN(c4ccccc4)CC3)c(=O)c21	-18%	0.33µM*	8%	-8%	-2%
COc1ccc(-c2c[n+](CC(=O)c3ccccc3)c3n2CCCCC3)cc1	-7%	u	u	0%	-10%
CCOC(=O)c1c(NC(=O)CC)sc(C(=O)N2CCCCC2)c1C	-1%	13µM*	x	4%	2%
O=C(Nc1ccncc1)c1cncc(Br)c1	-1%	x	10%	23%	-11%
SMILES	Sm TGR inh	Pf growth 96h	Pf growth 48h	NS1 inh	AMA1 RON2 block
CCOCCCn1c(=S)[nH]c2cc(C(=O)N3CCN(c4ccccc4)CC3)ccc2c1=O	0%	15µM*	19%	6%	56%
CCOC(=O)c1cnn(-c2ccccc2)c1NC(=O)CN1CCCCC1	-7%	11%	5%	1%	25%
CC1=CC(=O)N(c2cccc(C(F)(F)F)c2)C1c1ccc(Cl)cc1 (stereo not given)	-11%	u	8.3µM*	-68%	5%
CCOCC(=O)Nc1ccc(S(=O)(=O)N2CCC(c3nc4ccccc4[nH]3)CC2)cc1	-3%	u	10µM*	x	0%
NC(N)=N/N=C/c1cccc(Cl)c1Cl	11%	2.1µM*	1.7µM*	4%	-3%
Cc1ccc(NC(=O)CSc2nc3ccccc3c(=O)n2CCCC(=O)NCCCN2CCOCC2)cc1C	-1%	13µM*	u	x	-14%
O=C(CCCOc1ccccc1)Nc1ccc(Cl)c(S(=O)(=O)N2CCOCC2)c1	x	x	x	x	2%
CCN1CCN(S(=O)(=O)c2c(C)cc(C)cc2C)CC1	16%	0%	-8%	9%	6%
C[C@@H](C(=O)Nc1nc(-c2ccccn2)cs1)N1C(=O)C2CCCCC2C1=O (stereo not given in full)	-10%	12µM*	x	-1%	u
Cc1ccc(C(=O)NN2C(=O)C3C4C=CC(C4)[C@@H]3C2=O)cc1 (stereo not given in full)	-17%	82%	1.9µM*	1%	6%
CNS(=O)(=O)c1cc(NC(=O)c2cncn2-c2ccccc2)ccc1C	1%	-1%	0%	6%	-13%
COc1ccc(NC(=O)c2ccc(CN3CCN(c4ccccc4)CC3)cc2)cc1	-2%	u	u	-15%	0%
O=C(Nc1ccsc1C(=O)O)c1ccccc1Cl	14%	-5%	-1%	8%	1%
CC1CCN(S(=O)(=O)c2ccc(C(=O)N3CCN(c4ccccc4F)CC3)cc2)CC1	0%	-30%	u	1%	-3%
Cc1ccc(Nc2nc(C(N)=O)c(NC(=O)c3ccccc3Br)s2)cc1	1%	x	x	x	x
N=c1sccn1CC(=O)Nc1ccc(S(N)(=O)=O)cc1	45µM*	u	u	1%	31%
Cc1cccc(NC(=O)CSc2nc3ccccc3nc2N2CC(C)OC(C)C2)c1 (stereo not given)	9%	9.3µM*	u	-6%	18%
COc1ccc(NC(=O)NCCN2C(=O)C3C4C=CC(C4)C3C2=O)cc1 (stereo not given)	4%	12µM*	94%	5%	-2%
N=c1sccn1CC(=O)Nc1ccc(Cl)cc1[N+](=O)[O-]	40µM*	25%	20%	2%	-16%
O=C(COC(=O)CNS(=O)(=O)c1cccc(F)c1)NCCc1ccccc1	-2%	27%	u	x	5%
CC(C)C1/C(=N/O)CC(c2ccccc2)NC1c1ccccc1 (stereo not given)	14%	9.3µM*	13µM*	2%	-15%
COC(=O)c1cccc(C23CC4(C2)[C@H](CN(C)[C@@H]4c2ccccc2)C3c2ccccc2)c1 (stereo not given in full)	u	u	12µM*	6%	u
CCCCN1CC2([N+](=O)[O-])C=CC(=O)C([N+](=O)[O-])(C1)C2CC(=O)c1ccccc1 (stereo not given)	22µM*	64%	-11%	1%	-7%
O=c1c2cc(N3CCOCC3)ccc2[nH]c(=S)n1CCCN1CCN(c2ccccc2F)CC1	-1%	-2%	19%	-8%	x
CCOc1ccc(NC(=O)N(Cc2ccc(C)cc2)Cc2ccccn2)cc1	22%	-9%	-22%	-9%	-11%
Cc1noc2nc(C(=O)O)nc(N3CCCCC3)c12	-2%	x	x	x	x
Oc1ccccc1CN1CCC(C(O)(c2ccccc2)c2ccccc2)CC1	0%	0%	7.4µM*	2%	-2%
